# Assay results as given in the supplement of paper PMC12494721.
# Where a name gives a salt, the structure may show the parent alone.
# Experiments:
# Conditions in all cases: 20 µM; incubation time: 27 h, anaerobic, 37 °C;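 for the amine columns active = adjusted P below 0.05 in both replicates with a change the same way and a mean fold change under 0.8 or over 1.25; inactive = the rest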
# [1] = tested on: Clostridium sporogenes DSM 1664; assay: growth (OD595) fold change vs plate DMSO controls (fold change (ratio)); higher = more growth
# Method in brief: (§1)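 To obtain OD, 595 nm absorbance readings were blank-subtracted, corrected for compound background using 20 µM compound solutions in water, and multiplied by a calibration factor of 5. They came from 96-well mGAM cultures grown anaerobically for 27 h at 37 °C and shaken before reading. Growth is the fold change relative to the median of plate DMSO controls. Two biological replicates were averaged, and fold changes above 1.5 were set to NA.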
# [2] = tested on: Escherichia coli IAI1; assay: as above
# Method in brief: as §1
# [3] = tested on: Klebsiella aerogenes DSM 30053; assay: as above
# Method in brief: as §1
# [4] = tested on: Ruminococcus gnavus DSM 108212; assay: as above
# Method in brief: as §1
# [5] = tested on: Klebsiella aerogenes DSM 30053; assay: fold change of Histamine concentration vs plate DMSO controls (fold change (ratio)); higher = more amine produced, active = hit call of the paper (significant change in both replicates, either direction)
# Method in brief: (§2)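 Extracts of whole anaerobic mGAM cultures were analysed for amines by LC–triple-quadrupole MS with dynamic MRM and external calibration curves, with drift corrected within batch. Four gut strains were grown at 37 °C for 27 h in 80 µL wells with compounds at 20 µM final, sweeteners at 50 µM final. Each value expresses fold change over plate DMSO controls. The average of 2 biological replicates is shown.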
# [6] = tested on: Clostridium sporogenes DSM 1664; assay: fold change of Tryptamine concentration vs plate DMSO controls (fold change (ratio)); higher = more amine produced, active = hit call of the paper (significant change in both replicates, either direction)
# Method in brief: as §2
# [7] = tested on: Ruminococcus gnavus DSM 108212; assay: as above
# Method in brief: as §2
# [8] = tested on: Escherichia coli IAI1; assay: fold change of Putrescine concentration vs plate DMSO controls (fold change (ratio)); higher = more amine produced, active = hit call of the paper (significant change in both replicates, either direction)
# Method in brief: as §2
# [9] = tested on: Klebsiella aerogenes DSM 30053; assay: as above
# Method in brief: as §2
# [10] = tested on: Escherichia coli IAI1; assay: fold change of Cadaverine concentration vs plate DMSO controls (fold change (ratio)); higher = more amine produced, active = hit call of the paper (significant change in both replicates, either direction)
# Method in brief: as §2
# [11] = tested on: Klebsiella aerogenes DSM 30053; assay: as above
# Method in brief: as §2
# [12] = tested on: Ruminococcus gnavus DSM 108212; assay: fold change of 2-Phenylethylamine concentration vs plate DMSO controls (fold change (ratio)); higher = more amine produced, active = hit call of the paper (significant change in both replicates, either direction)
# Method in brief: as §2
SMILES,growth [1],growth [2],growth [3],growth [4],fold change of Histamine concentration [5],fold change of Tryptamine concentration [6],fold change of Tryptamine concentration [7],fold change of Putrescine concentration [8],fold change of Putrescine concentration [9],fold change of Cadaverine concentration [10],fold change of Cadaverine concentration [11],fold change of 2-Phenylethylamine concentration [12]
COc1ccc(C(=O)N2CCCC2=O)cc1 [Aniracetam],0.932,0.978,1.04,0.771,0.853 (inactive),1.09 (inactive),1.03 (inactive),0.929 (inactive),0.976 (inactive),1.02 (inactive),1.01 (inactive),1.03 (inactive)
CCc1nn(C)c(C(=O)NCc2ccc(Oc3ccc(C)cc3)cc2)c1Cl,0.969,1.02,1.01,1.17,0.963 (inactive),0.927 (inactive),1.02 (inactive),0.947 (inactive),1 (inactive),1.01 (inactive),0.998 (inactive),1.04 (inactive)
COCc1cnc(C2=NC(C)(C(C)C)C(=O)N2)c(C(=O)O)c1 (stereo not drawn),1.1,1.04,0.971,0.967,1.03 (inactive),1.11 (inactive),1.17 (inactive),0.961 (inactive),0.797 (inactive),0.852 (inactive),1.06 (inactive),1.43 (inactive)
CN(C)C(CSS(=O)(=O)O)CSS(=O)(=O)O,1.11,0.998,0.99,0.931,1.01 (inactive),0.933 (inactive),1.02 (inactive),1.04 (inactive),0.999 (inactive),1.02 (inactive),0.988 (inactive),0.987 (inactive)
N#Cc1nn(-c2c(Cl)cc(C(F)(F)F)cc2Cl)c(N)c1[S+]([O-])C(F)(F)F (stereo not drawn) [Fipronil],1.26,1.11,1.1,1.28,0.947 (inactive),1.05 (inactive),1 (inactive),1.03 (inactive),0.981 (inactive),1.01 (inactive),1 (inactive),1.04 (inactive)
C#C[C@]1(O)CC[C@H]2[C@@H]3CCC4=CC(=O)CCC4=C3C=C[C@@]21CC [Gestrinone],1.02,0.985,0.996,1.04,0.947 (inactive),1.03 (inactive),1.16 (inactive),0.88 (inactive),0.96 (inactive),0.913 (inactive),1.03 (inactive),1.18 (inactive)
CC1(C)C(C=C(Cl)Cl)C1C(=O)OCc1cccc(Oc2ccccc2)c1 (mixture of isomers),0.957,0.993,1,1.07,1.01 (inactive),1.05 (inactive),1.03 (inactive),1.04 (inactive),0.995 (inactive),1.06 (inactive),1 (inactive),1.02 (inactive)
OC(Cc1ccccc1Cl)(Cn1nc[nH]c1=S)C1(Cl)CC1 (stereo not drawn),0.971,1.12,0.969,0.953,1.04 (inactive),1.02 (inactive),0.978 (inactive),0.937 (inactive),0.96 (inactive),0.946 (inactive),0.974 (inactive),0.951 (inactive)
CNC(=O)c1cc(Cl)cc(C)c1NC(=O)c1cc(Br)nn1-c1ncccc1Cl,0.896,1.11,1.06,1.17,0.901 (inactive),0.953 (inactive),0.997 (inactive),1.02 (inactive),0.982 (inactive),0.964 (inactive),0.999 (inactive),1.01 (inactive)
CSc1nnc(C(C)(C)C)c(=O)n1N,0.994,1.01,1,0.945,0.976 (inactive),0.982 (inactive),1.07 (inactive),0.945 (inactive),0.978 (inactive),0.959 (inactive),1.04 (inactive),1.13 (inactive)
CC[C@@H](CO)NC(=O)[C@@H]1C=C2c3cccc4[nH]cc(c34)C[C@H]2N(C)C1 [Methylergometrine maleate],1.08,1.03,1,1.11,1.03 (inactive),1.03 (inactive),1.02 (inactive),0.965 (inactive),1.01 (inactive),0.996 (inactive),1 (inactive),1.02 (inactive)
C[C@]12COC(=O)C[C@@H]1CC[C@@H]1[C@@H]2CC[C@@]2(C)[C@H]1CC[C@]2(C)O [Oxandrolone],0.947,0.993,1.03,0.877,0.945 (inactive),0.945 (inactive),1.01 (inactive),0.974 (inactive),0.991 (inactive),1.02 (inactive),0.999 (inactive),1.06 (inactive)
O=C(CCCN1CCC2(CC1)C(=O)NCN2c1ccccc1)c1ccc(F)cc1 [Spiperone],0.864,0.96,0.968,0.921,1.01 (inactive),0.991 (inactive),1.01 (inactive),1.02 (inactive),1.01 (inactive),1.01 (inactive),0.998 (inactive),1.04 (inactive)
Cc1cccc(C)c1NC1=NCCCS1 [Xylazine],1.16,0.985,0.959,0.87,1.09 (inactive),1.01 (inactive),1 (inactive),1.03 (inactive),1.02 (inactive),0.991 (inactive),0.993 (inactive),1 (inactive)
CC(C)(C)NCC(O)c1ccccc1Cl (stereo not drawn) [Tulobuterol hydrochloride],1.21,1.07,1,0.927,1.04 (inactive),1.08 (inactive),0.664 (inactive),1.07 (inactive),1.01 (inactive),0.968 (inactive),0.99 (inactive),0.653 (inactive)
Cc1c(COC(=O)[C@@H]2[C@H](/C=C(\Cl)C(F)(F)F)C2(C)C)cccc1-c1ccccc1 (racemic),1.05,1.09,0.978,1.13,1.02 (inactive),0.975 (inactive),1.03 (inactive),1 (inactive),0.953 (inactive),0.864 (inactive),0.989 (inactive),1.07 (inactive)
Cc1cccc(C)c1NC(=O)CN1CCCC1=O [Nefiracetam],1.01,0.985,1.02,1.06,0.973 (inactive),1.04 (inactive),1.01 (inactive),0.988 (inactive),1.01 (inactive),1.01 (inactive),1 (inactive),1.01 (inactive)
CN(C)[C@@H]1C(=O)C(C(N)=O)=C(O)[C@@]2(O)C(=O)C3=C(O)c4c(O)ccc(Cl)c4[C@@](C)(O)[C@H]3C[C@@H]12 [Chlortetracycline hydrochloride],0.00816,0.064,0.0706,0.431,0.0679 (active),0.0172 (active),0.302 (active),0.253 (active),0.47 (inactive),0.146 (active),0.483 (inactive),0.271 (active)
CN1[C@@H]2CC[C@H]1C[C@@H](OC(=O)C(CO)c1ccccc1)C2 (stereo partly drawn) [Atropine sulfate monohydrate],–,0.98,–,0.986,1.03 (inactive),–,1.01 (inactive),0.982 (inactive),1.02 (inactive),0.957 (inactive),1.02 (inactive),1.01 (inactive)
CCC(COC(=O)c1cc(OC)c(OC)c(OC)c1)(c1ccccc1)N(C)C (stereo not drawn) [Trimebutine],0.842,0.979,0.999,0.868,0.944 (inactive),0.936 (inactive),1.06 (inactive),0.928 (inactive),1.01 (inactive),0.997 (inactive),1.01 (inactive),1.04 (inactive)
COCC(=O)N(c1c(C)cccc1C)C(C)C(=O)OC (stereo not drawn),0.957,1.02,1.04,1.02,0.965 (inactive),0.98 (inactive),0.983 (inactive),1.04 (inactive),1 (inactive),1.01 (inactive),1.01 (inactive),0.983 (inactive)
NCCc1c[nH]c2ccc(O)cc12 [Serotonin hydrochloride],0.937,0.985,0.99,0.934,1.1 (inactive),1.02 (inactive),1 (inactive),0.993 (inactive),1.08 (inactive),1.06 (inactive),1.06 (inactive),0.93 (inactive)
CN1[C@@H]2CC[C@H]1C[C@@H](OC(=O)[C@H](CO)c1ccccc1)C2 [(L) Hyoscyamine],–,1.03,1.06,1.08,0.941 (inactive),–,1.13 (inactive),0.992 (inactive),0.94 (inactive),0.923 (inactive),1.02 (inactive),1.11 (inactive)
C[C@]12CCC(=O)C=C1C=C[C@@H]1[C@@H]2CC[C@@]2(C)[C@H]1CC[C@@]2(O)CCC(=O)O [Canrenoic acid potassium salt],1.1,1,1.02,0.902,0.964 (inactive),1.05 (inactive),1.06 (inactive),1.02 (inactive),0.98 (inactive),0.997 (inactive),0.996 (inactive),1.09 (inactive)
